Our source for the Potency and activity (max response) values is PubChem BioAssay (NCATS).

Test [1] can be described thus: Quantitative highthroughput screen to assess conditional lethalithy of NOMO1 cells grown in RPMI1640 with untreated serum (RPMI+s) (AID 1963876). Also: nearly all actives have a fitted effect of over 35% in size. Also: potency is read from the fitted curve at half-maximal effect.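 As to viability: 100% = DMSO wells and 0% = empty wells without cells.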 The method in brief:
(§1)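 Each medium arm—HPLM with 10% dialyzed FBS, or RPMI1640 with 5 mM glucose and 10% untreated or dialyzed FBS—was screened against an 11-point, 3-fold compound titration for 48 h at 37 °C, with CellTiter-Glo luminescence as endpoint.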

The nature of test [2]: Quantitative highthroughput screen to assess conditional lethalithy of NOMO1 cells grown in RPMI1640 with dialyzed fetal bovine serum (RPMI+ds) (AID 1963877). Also: nearly all actives have a fitted effect of over 30% in size. Also: potency is read from the fitted curve at half-maximal effect.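 As to viability: series mostly up to about 46 µM; 100% = DMSO control wells and 0% = empty wells.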 The procedure, abridged:
as §1

Test [3] can be described thus: Quantitative highthroughput screen to assess conditional lethalithy of NOMO1 cells grown in Human Plasma-Like Medium with dialyzed fetal bovine serum (HPLM+ds) (AID 1963878). Also: nearly all actives have a fitted effect of over 35% in size. Also: potency is read from the fitted curve at half-maximal effect.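 As to viability: 100% = DMSO wells and 0% = empty wells on each plate.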 The procedure, abridged:
as §1

A short description of test [4]: Quantitative highthroughput screen to assess conditional lethalithy of P12 Ichikawa cells grown in Human Plasma-Like Medium with dialyzed fetal bovine serum (HPLM+ds) (AID 1963879). Also: nearly all actives have a fitted effect of over 35% in size. Also: potency is read from the fitted curve at half-maximal effect. As to viability: series mostly up to about 46 µM. As to conditions: Potency: viability. The method in brief: as §1
Test [5] can be described thus: Quantitative highthroughput screen to assess conditional lethalithy of P12 Ichikawa cells grown in RPMI1640 with dialyzed fetal bovine serum (RPMI+ds) (AID 1963880). Also: nearly all actives have a fitted effect of over 35% in size. Also: potency is read from the fitted curve at half-maximal effect.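 As to viability: 100% = DMSO wells and 0% = empty wells on each plate.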 To be noted: Potency: P12-Ichikawa viability. The procedure, abridged: as §1
Test [6] in a line: Quantitative highthroughput screen to assess conditional lethalithy of P12 Ichikawa cells grown in RPMI1640 with untreated serum (RPMI+s) (AID 1963881). Also: nearly all actives have a fitted effect of over 35% in size. Also: potency is read from the fitted curve at half-maximal effect.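 As to viability: series mostly up to about 46 µM; 100% = DMSO wells and 0% = empty wells without cells.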 To be noted: Potency: viability. The procedure, abridged:
as §1

A short description of test [7]: Quantitative highthroughput screen to assess conditional lethalithy of SEM cells grown in Human Plasma-Like Medium with dialyzed fetal bovine serum (HPLM+ds) (AID 1963882). Also: nearly all actives have a fitted effect of over 35% in size. Also: potency is read from the fitted curve at half-maximal effect. As to viability: series mostly up to about 46 µM. The method in brief: as §1
Test [8] is described as follows: Quantitative highthroughput screen to assess conditional lethalithy of SEM cells grown in RPMI1640 with unreated serum (RPMI+s) (AID 1963883). Also: nearly all actives have a fitted effect of over 35% in size. Also: potency is read from the fitted curve at half-maximal effect.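 As to viability: 100% = DMSO wells and 0% = empty wells without cells.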 The procedure, abridged:
as §1

Test [9] in a line: Quantitative highthroughput screen to assess conditional lethalithy of SEM cells grown in RPMI1640 with dialyzed fetal bovine serum (RPMI+ds) (AID 1963884). Also: nearly all actives have a fitted effect of over 35% in size. Also: potency is read from the fitted curve at half-maximal effect.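 As to viability: series mostly up to about 46 µM; 100% = DMSO control wells and 0% = empty wells without cells.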 The procedure, abridged:
as §1

The nature of test [10]: Cellular viability qHTS for adrenocortical cancer (ACC) cell line SW-13 (AID 1963989). Also: nearly all actives have a fitted effect of over 65% in size. Also: potency is read from the fitted curve at half-maximal effect.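 As to activity (max response): cells grown in serum-free medium with ITS supplement; % is scaled to controls: 0 for no effect and ±100 for the full control effect.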 To be noted: SW-13 ACC cells viability, CellTiter-Glo, 48 h; activity (max response): active compounds read low. The procedure, abridged: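 Here, serum-free SW-13 cultures were dosed up to 46 uM. Following 48 h, ATP-dependent luminescence (CellTiter-Glo) reported viable cells, and logistic modeling produced IC50 values.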
For orientation: In qHTS, concentration-response curves come from the screen itself.

A short description of test [11]: Cellular viability qHTS for adrenocortical cancer (ACC) cell line NCI-H295R (AID 1963990).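 Also: 0% = DMSO only wells and -100% = full killing with cytotoxic reference compound; nearly all actives have a fitted effect of over 60% in size.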 The method in brief:
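Viability of NCI-H295R after 48 h of treatment (final up to 46 uM) measured through cellular ATP luminescence.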

Results filed as inconclusive are left out. A number with no mark means an inactive call. Activity calls are given as the source filed them. Calls follow the shape of the dose curve; as a rule, active = well fitted curve in the direction sought with a large enough effect; inconclusive = small, poorly fitted or top-dose-only effect, or another doubt; inactive = no such curve, though single readings can be large; an effect the other way counts as inactive or inconclusive.

`CC1(C)CC(O)CC(C)(C)N1[O]`: the Potency result in test [1], in [2], in [3], in [4], in [5] and in test [6] was “inactive” in each case. Further, the Potency entry in test [7], in test [8] and in test [9] was “inactive” in each case.
Regarding `CNC(=O)c1ccc(N2C(=S)N(c3ccc(C#N)c(C(F)(F)F)c3)C(=O)C2(C)C)cc1F`, the Potency entry in test [1], in [2], in test [3], in test [4], in [5] and in [6] was “inactive” throughout. The Potency entry in test [7], in [8], in test [9] and in [11] was “inactive” throughout. Moreover, the activity (max response) in [10] is -1.24%.
Turning to `O=C(O)C(=O)Nc1cccc(C2=NN=N[N]2)c1`, the Potency entry in [1], in [2], in test [3], in test [4], in test [5] and in test [6] was “inactive” each time. For the same molecule, the Potency result in [7], in test [8] and in [9] was “inactive” each time.
In the case of `COc1ccnc2[nH]cc(C(=O)C(=O)N3CCN(C(=O)c4ccccc4)C[C@@H]3C)c12`, the Potency entry in test [1], in [2], in test [3], in test [4], in test [5] and in [6] was “inactive” throughout. Besides, the Potency result in test [7], in test [8] and in test [9] was “inactive” throughout.
`Cn1cc(-c2ccc3nnc(Sc4ccc5ncccc5c4)n3n2)cn1`: the Potency result in [1], in test [2], in [3], in test [4], in test [5] and in test [6] was “inactive” in each case. Besides, the Potency result in test [7], in test [8], in test [9] and in test [11] was “inactive” throughout. Besides, in [10], the activity (max response) is -4.92%.
Consider `N#CC(=C(O)c1ccc(Cl)cc1Cl)c1nc2cc(Cl)ccc2c(=O)[nH]1`, for which the Potency result in test [1], in test [2], in test [3], in test [4], in [5] and in test [6] was “inactive” each time. Also, the Potency result in test [7], in test [8] and in test [9] was “inactive” throughout.
For the molecule `N#CC(c1ccnc(NCCc2cccnc2)n1)c1nc2ccccc2s1` (centres undefined), the Potency entry in test [1], in test [2], in [3], in test [4], in test [5] and in [6] was “inactive” throughout. The Potency result in test [7], in test [8] and in [9] was “inactive” in each case. Further, the Potency in test [10] is 25100 nM (active).
For `CCN(CC)CCn1c(=O)c(Cc2ccc(OC)cc2)nc2ccccc21`, the Potency result in test [1], in test [2], in [3], in test [4], in test [5] and in test [6] was “inactive” throughout. Further, the Potency entry in test [7], in [8] and in test [9] was “inactive” throughout. Also, the activity (max response) in test [10] is -3.48%.
Turning to `COC(=O)[C@]12CCC(C)(C)C[C@@H]1[C@@H]1C(=O)C=C3[C@@]4(C)C=C(C#N)C(=O)C(C)(C)[C@@H]4CC[C@@]3(C)[C@]1(C)CC2`, the Potency in test [1] is 9350 nM (active); in test [2] it was 8330 nM (active); in test [3] it was 9350 nM (active); in [4], 9350 nM (active); in [5], 8330 nM (active); in test [6], 9350 nM (active). Moreover, the values for the Potency in [7], in [8] and in test [9] were 7430 nM (active), 9350 nM (active) and 6620 nM (active), respectively.
Consider `C=C1[C@H](n2cnc3c(=O)[nH]c(N)nc32)C[C@H](O)[C@H]1CO`, for which the Potency was 18700 nM (active) in test [1]; 3720 nM (active) in test [2]; 4180 nM (active) in [3]; 2640 nM (active) in test [4]; 1180 nM (active) in [5]; 2960 nM (active) in test [6]. In addition, the Potency in [7] was 187 nM (active); in [8], 526 nM (active); in [9] it was 46.9 nM (active).
For the molecule `OCCn1cc(-c2ccc3c(c2)CCC3=NO)c(-c2ccncc2)n1`, the Potency result in [1], in test [2], in [3], in test [4], in test [5] and in test [6] was “inactive” in each case. Besides, the Potency result in [7], in test [8] and in test [9] was “inactive” throughout.
Consider `C[N+]1(C)[C@@H]2CC(OC(=O)[C@H](CO)c3ccccc3)C[C@H]1[C@H]1O[C@@H]12` (some centres undefined), for which the Potency result in test [1], in test [2], in test [3], in test [4], in test [5] and in test [6] was “inactive” in each case. Also, the Potency result in [7], in [8] and in test [9] was “inactive” throughout.
Regarding `CCOc1cc2ncc(C#N)c(Nc3ccc(OCc4ccccn4)c(Cl)c3)c2cc1NC(=O)C=CCN(C)C`, the Potency is 526 nM (active) in test [1]; 935 nM (active) in [2]; 332 nM (active) in test [3]; 590 nM (active) in test [4]; 1050 nM (active) in [5]; 1050 nM (active) in test [6]. Moreover, the Potency in test [7] is 332 nM (active); in [8] it was 148 nM (active); in test [9] it was 296 nM (active).
With `O=C(CS(=O)Cc1ccco1)NCC=CCOc1cc(CN2CCCCC2)ccn1` (centres undefined), the Potency entry in [1], in [2], in test [3], in [4], in [5] and in test [6] was “inactive” throughout. The Potency result in test [7], in test [8] and in [9] was “inactive” each time.
`CC(=O)O[C@H]1C[C@@H]2CC[C@H]3[C@H]4C[C@H]([N+]5(C)CCCCC5)[C@@H](OC(C)=O)[C@@]4(C)CC[C@@H]3[C@@]2(C)C[C@H]1N1CCCCC1`: the Potency result in test [1], in test [2], in test [3], in [4], in test [5] and in test [6] was “inactive” in each case. The Potency entry in [7], in test [8] and in test [9] was “inactive” in each case.
On to `OC[C@H]1O[C@@H](n2cnc3c2NC=NC[C@@H]3O)C[C@H]1O`, for which the Potency entry in test [1], in [2], in [3], in test [4], in test [5] and in [6] was “inactive” throughout. For the same molecule, the Potency entry in [7], in [8] and in test [9] was “inactive” each time.
Take `C[C@H](CCC(=O)O)[C@H]1CC[C@H]2[C@@H]3[C@H](O)C[C@@H]4C[C@H](O)CC[C@]4(C)[C@@H]3CC[C@]12C`: the Potency result in [1], in test [2], in test [3], in test [4], in test [5] and in test [6] was “inactive” throughout. The Potency result in test [7], in [8] and in test [9] was “inactive” throughout.
